Experimental findings from PubChem BioAssay AID1259416 (Broad Institute, 2018) are described below.

Several values for one entry are separate records, joined by “and”; a condition that tells them apart may be missing. Identical values can stand only once. Out of some 69,000 compounds screened, about 2,600 (3.8%) were called active. Cut-off read from the data, not from the text of the source: active = activity change below about -70% (passing the limit was not always enough); inconclusive = no clear call, values can overlap the other calls. The sample as a whole holds a higher share of actives than the screen did.

This test is described as follows: inhibitors of Toxoplasma growth in IFN-γ-primed hosts – cell-based, primary screen (AID 1259416).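 Note: host cells are HeLa cells infected with Toxoplasma gondii.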 The following applies: Toxoplasma gondii growth in IFN-gamma-treated host cells; active compounds read low; concentration not given here.
Turning to `O=C1c2cc(OCCN3CCCCC3)ccc2-c2ccc(OCCN3CCCCC3)cc21`, the activity change, negative = inhibition is -90% (active).

Turning to `COc1ccccc1CN1[C@@H]2CNC[C@H]1C2c1ccc(-c2cccc(C#N)c2)cc1` (some centres not stated), the activity change, negative = inhibition was -25.9% (inactive) and -32% (inactive).

Take `COc1cc(OC)c(Nc2nc(-c3nnc(-c4ccccc4)o3)nc3ccccc23)cc1Cl`: the activity change, negative = inhibition is 268% (inactive).

As to `COc1ccc(OC)c(NC(=O)Cn2c(=O)cc(C(=O)N3CCCCC3)c3ccccc32)c1`, the activity change, negative = inhibition was 5.37% (inactive).

For the molecule `Cc1cc(C)c(C#N)c(Sc2ccc(Cl)cc2)n1`, the activity change, negative = inhibition is -73.5% (active).

Consider `CCCn1cc(S(=O)(=O)NCC2CCC(c3ccc(C(N)=O)c(C)n3)CC2)c(C)n1` (configuration not stated), for which the activity change, negative = inhibition is 19.4% (inactive).

Regarding `CCN1CCN(c2nc(-c3ccc(OC)cc3)nc3ccccc23)CC1`, the activity change, negative = inhibition was -47.8% (inactive).

Turning to `Cc1nn(CC(C)C)c2c1C(c1cnn3cccnc13)CC(=O)N2` (configuration not stated), the activity change, negative = inhibition is -4.06% (inactive).

For `O=S(=O)(CCSCc1ccc(Cl)cc1)CCSCc1ccc(Cl)cc1`, the activity change, negative = inhibition is -10% (inactive).

As for `C[C@@H]1CN([C@H](C)CO)C(=O)c2cccc(NC(=O)c3ccc(-c4nccs4)cc3)c2O[C@@H]1CN(C)C(=O)Nc1ccc(C(F)(F)F)cc1`, the activity change, negative = inhibition is -77.7% (active).

Turning to `O=C(Nc1cccnc1)c1cc2c(s1)-c1ccccc1CC2`, the activity change, negative = inhibition was -101% (active).

On to `O=C(C1CCOCC1)N1CC(=O)N2[C@H](CO)[C@H](c3ccc(C#CC4CCCCC4)cc3)[C@H]2C1`, for which the activity change, negative = inhibition is 19.2% (inactive).

As to `COc1ccc(OC)c(C(=O)c2ccc(Cl)cc2)c1`, the activity change, negative = inhibition was 36.6% (inactive).

In the case of `Cn1nc(C(=O)O)c2ccccc2c1=O`, the activity change, negative = inhibition was 58.7% (inactive).

With `O=C(O)C1CSC(C2CC=CCC2)N1` (configuration not stated), the activity change, negative = inhibition was 3.83% (inactive).

Turning to `COCc1nnn2c1CN(Cc1ccc(C)s1)CCC2`, the activity change, negative = inhibition is -49.3% (inactive).

Consider `Cc1ccc(S(=O)(=O)Nc2cncc(C(=O)NCC(C)C)c2)cc1`, for which the activity change, negative = inhibition was -16.9% (inactive).

With `O=C(c1cccs1)N1CCn2c(Cn3cccn3)cnc2C1`, the activity change, negative = inhibition is 3.34% (inactive).

As to `Cc1nc(SCC(=O)Nc2cccc(C(F)(F)F)c2)oc1C`, the activity change, negative = inhibition was 21% (inactive).

Turning to `COc1ncc(-c2cccc(C(C)N3CCCC3)c2)c(OC)n1` (configuration not stated), the activity change, negative = inhibition was -10.7% (inactive).

Consider `COc1ccc(OC)c(NC(=O)N2CCc3nc(-c4ccc(C)cc4)sc3C2)c1`, for which the activity change, negative = inhibition is -112% (active).

With `Cc1cc(C)cc(NC(=O)CN2C(=O)CCc3cc(S(=O)(=O)N4CCOCC4)ccc32)c1`, the activity change, negative = inhibition is 24.4% (inactive).

On to `CSc1ccc(C2c3[nH]c4ccccc4c3CCN2C(=O)c2cc3ccccc3[nH]2)cc1` (configuration not stated), for which the activity change, negative = inhibition is -96.3% (active).

In the case of `COc1cc(COC2CN(C(=O)c3csc(SC)n3)CC(=O)N(C(C)C)C2)cc(OC)c1` (configuration not stated), the activity change, negative = inhibition was -6.26% (inactive).

`N#Cc1cccc(-c2ccc3c(c2)[C@H]2[C@H](CCN2S(=O)(=O)c2ccc(F)cc2)[C@@H](CO)N3)c1`: the activity change, negative = inhibition was -42.4% (inactive).

Consider `C[C@H]1CN([C@@H](C)CO)C(=O)CCCn2cc(nn2)CO[C@@H]1CN(C)S(=O)(=O)c1cccc(C#N)c1`, for which the activity change, negative = inhibition was 24.6% (inactive).

Turning to `C[C@@H]1CCCCO[C@H](CN(C)C(=O)Nc2ccccc2)[C@H](C)CN([C@H](C)CO)C(=O)c2cc(NC(=O)Nc3ccccc3)ccc2O1`, the activity change, negative = inhibition is 72.5% (inactive).

Consider `CCc1nnc(CN(CC)C(=O)c2cccc(-c3ccc(C)o3)c2)o1`, for which the activity change, negative = inhibition is 0.889% (inactive).

As for `Cc1ccc(C(=O)N2CC[C@H]3[C@@H]2CCN3c2nncs2)o1`, the activity change, negative = inhibition was 17.4% (inactive).

Take `CCC(=O)N1Cc2cc(C(=O)NCc3cccc(F)c3)nc(-c3cccc(C4=CCCC4)c3)c2[C@H]1CCO`: the activity change, negative = inhibition was -51.7% (inactive).

For `CCCCN(Cc1ccccc1)C(=O)c1cc2cccnc2n(Cc2ccc(Cl)cc2)c1=O`, the activity change, negative = inhibition was 28.6% (inactive).

With `Cc1noc(C)c1CN1CC2C[C@H](C(=O)NCCN(C)C)N(C)C2C1` (some centres not stated), the activity change, negative = inhibition was -7.4% (inactive).

For the molecule `O=C(C1CC=CC1)N1CCC2(CCN(Cc3cccc(F)c3)CC2)C1`, the activity change, negative = inhibition was -9.86% (inactive).

Regarding `Cc1ccc(C(=O)NC(=S)Nc2cccc(NC(=O)c3ccccc3)c2)cc1C`, the activity change, negative = inhibition was -63.6% (inactive).

`O=C(Nc1ccccc1N1CCOCC1)NC1CCN(C(=O)OCc2ccccc2)CC1`: the activity change, negative = inhibition is -86.9% (active).

In the case of `CN(C)S(=O)(=O)c1ccc2c(c1)cc(C(=O)NCCC1=CCCCC1)n2Cc1ccncc1`, the activity change, negative = inhibition was -54.8% (inactive).

In the case of `CCN(CC)Cc1cnc2n1CCN(Cc1csc(C)n1)CC2`, the activity change, negative = inhibition is 4.3% (inactive).

As for `CCOC(=O)c1oc2ccc(S(=O)(=O)Nc3ccc4[nH]c(=O)[nH]c4c3)cc2c1C`, the activity change, negative = inhibition is 75.3% (inactive).

Turning to `CNC1(c2nnnn2CCOC(=O)Nc2ccc(Cl)cc2)CCCC1`, the activity change, negative = inhibition was 93.6% (inactive).

As for `CN(C)C(=O)C[C@]12COC[C@H]1CN(Cc1ccc3ccccc3n1)C2`, the activity change, negative = inhibition is -5.46% (inactive).

On to `CCn1nc(C)c(NC(=O)CN2CCC(Oc3ncccn3)CC2)c1C`, for which the activity change, negative = inhibition was -9.88% (inactive).

As to `Cc1ccc(S(=O)(=O)Nc2ccc3c(c2)C(=O)N([C@@H](C)CO)C[C@@H](C)[C@H](CN(C)Cc2ccc(C(F)(F)F)cc2)O3)cc1`, the activity change, negative = inhibition is -72.9% (active).

With `O=C1CCCCC(=O)c2ccccc2N1`, the activity change, negative = inhibition is -17.8% (inactive).

In the case of `COCc1ncn2c1CN(C(=O)c1cnc(C)cn1)CCC2`, the activity change, negative = inhibition was 16.2% (inactive).

For the molecule `CN(C)S(=O)(=O)c1ccc2c(c1)cc(C(=O)NCc1cccc(F)c1)n2Cc1ccncc1`, the activity change, negative = inhibition was 104% (inactive).

For the molecule `C/C=C/c1ccccc1[C@@H]1[C@@H](C#N)N(c2nc(CC)cs2)[C@@H]1CO`, the activity change, negative = inhibition was 1.59% (inactive).

Regarding `COc1cccc(-c2cccc3[nH]ccc23)n1`, the activity change, negative = inhibition is 35.3% (inactive).

On to `Cc1ccc(-c2nc(Cn3nnc(C(=O)NCc4ccccn4)c3C)c(C)o2)cc1`, for which the activity change, negative = inhibition was -57.8% (inactive).

In the case of `CCc1ccc(NC(=O)c2c(O)c3cccnc3n(-c3ccccc3)c2=O)cc1`, the activity change, negative = inhibition was 86% (inactive).

For `COCCC(=O)c1cc2c(s1)CCN2c1ccc(C)nn1`, the activity change, negative = inhibition was 59.6% (inactive).

For the molecule `CC(=O)NC1(c2ccc(F)cc2)CCN(Cc2ccc(Oc3ncccn3)cc2)CC1`, the activity change, negative = inhibition was 9.39% (inactive).

Consider `Cc1ccc(-c2nnn(CC(=O)N(CC(=O)NC(C)(C)C)c3ccc(C(C)C)cc3)n2)o1`, for which the activity change, negative = inhibition was -40.3% (inactive).

Turning to `Cc1ccsc1CN(CCCN1CCOCC1)CC1=Cc2ccccc2OC1`, the activity change, negative = inhibition was 97.9% (inactive).

Take `C[C@@H]1CN([C@@H](C)CO)S(=O)(=O)c2ccc(C#Cc3cccc(F)c3)cc2O[C@H]1CN(C)S(=O)(=O)c1cn(C)cn1`: the activity change, negative = inhibition was -31.1% (inactive).

Regarding `O=C(c1cc(COc2c(F)cccc2F)on1)N1CCCC1c1ccco1` (configuration not stated), the activity change, negative = inhibition was 1.77% (inactive).

Turning to `CC(C)Oc1cccc(-c2csc(C(N)=O)c2)c1`, the activity change, negative = inhibition is 65.6% (inactive).

Consider `COc1ccccc1-c1nc(Cc2noc(-c3cccnc3)n2)c(C)o1`, for which the activity change, negative = inhibition was -62.2% (inactive).

For the molecule `O=C(CC1COCCN1)NCCC(c1ccccc1)c1ccccc1` (configuration not stated), the activity change, negative = inhibition was -9.21% (inactive).

Consider `CC(C)C(=O)NS(=O)(=O)c1ccc(NC(=O)c2ccccc2)cc1`, for which the activity change, negative = inhibition is 5.8% (inactive).

`CCCC(=O)Nc1ccc2c(c1)OC[C@@H](C)N(CC1CCOCC1)C[C@H](C)[C@H](OC)CN(C)C2=O`: the activity change, negative = inhibition is -83.2% (active).

As for `Cn1cc(-c2ccncc2)c(-c2ccc(OCc3ccc4ccccc4n3)cc2)n1`, the activity change, negative = inhibition was -77.6% (active).

On to `Cc1cc(S(=O)(=O)NCc2ccc3c(c2)OCO3)ccc1-n1cnnn1`, for which the activity change, negative = inhibition is -7.98% (inactive).

With `Cc1cccc(Cc2c(C)[nH]n(-c3nc4ccccc4[nH]3)c2=O)c1`, the activity change, negative = inhibition was -124% (active).

On to `O=C1c2ccccc2C(=O)C1c1ccccc1`, for which the activity change, negative = inhibition was -11.2% (inactive) and 19.1% (inactive).

As to `COc1ccc(NC(=O)c2cccc(CN3C[C@@H](C)O[C@@H](C)C3)c2)cc1`, the activity change, negative = inhibition is 26.7% (inactive).

Consider `CCOc1ccc(C2c3[nH]c4ccccc4c3CCN2C(=O)C2CC2)cc1` (configuration not stated), for which the activity change, negative = inhibition was -34.9% (inactive).

Turning to `Cc1cccnc1N1C[C@H]2CN(c3cnn(C)c3)C(=O)[C@@H]2C1`, the activity change, negative = inhibition is -73.4% (active).

For `COc1ccc(NC(=O)c2cc3c(s2)CCN3C(=O)C2CC2)cc1`, the activity change, negative = inhibition was 23.2% (inactive).

For the molecule `C[C@H](CO)N1C[C@H](C)[C@@H](CN(C)S(=O)(=O)c2ccc([N+](=O)[O-])cc2)OCc2ccccc2-c2c(n(C)c3ccccc23)C1=O`, the activity change, negative = inhibition was -73.3% (active).

Regarding `COC(C)c1nncn1-c1cccc2ccccc12` (configuration not stated), the activity change, negative = inhibition is -48.2% (inactive).

For the molecule `COc1ccccc1C(=O)NCCc1csc(-c2ccc(Cl)cc2)n1`, the activity change, negative = inhibition is -74% (active).

`Cc1ccc(CC(=O)c2cccnc2)cc1`: the activity change, negative = inhibition was 14% (inactive).

Regarding `CC(C)NC(=O)N(C)C[C@H]1Oc2c(NS(=O)(=O)c3cccs3)cccc2C(=O)N([C@H](C)CO)C[C@H]1C`, the activity change, negative = inhibition was -14.3% (inactive).

Take `COc1ccc2c3c(n(C)c2c1)[C@H](CO)N(Cc1ccccc1Cl)CC31CN(C(=O)CN(C)C)C1`: the activity change, negative = inhibition was -29.5% (inactive).

On to `Cc1ccc(-c2ccccc2[C@H]2[C@@H](C#N)N(c3ncc(-c4ccccc4)s3)[C@@H]2CO)cc1`, for which the activity change, negative = inhibition was -77.5% (active).

Regarding `Cc1cccc(Nc2nc(C(=O)Nc3cccc4c3CCCC4)nc3ccccc23)c1`, the activity change, negative = inhibition was -67.4% (inactive).

Take `COCC12CCCOC1CCN(S(=O)(=O)C1CC1)C2` (configuration not stated): the activity change, negative = inhibition was 5.49% (inactive).

Take `CC(C)c1cc(CN(C)C(=O)c2ccc(C#CC(C)(C)O)o2)on1`: the activity change, negative = inhibition is 1.77% (inactive).

Take `Cc1nc(C)n(CCC(=O)N2CCN(S(=O)(=O)c3ccccc3)CC2)n1`: the activity change, negative = inhibition was 55.6% (inactive).

For `Cc1c(C(=O)N2CCC3(CC2)CC(O)(c2nccs2)CO3)oc2ccccc12` (configuration not stated), the activity change, negative = inhibition was -14.2% (inactive).

In the case of `CC(=O)Nc1ccc(NS(=O)(=O)c2ccc3oc(=O)ccc3c2)cc1`, the activity change, negative = inhibition was 137% (inactive).

`Cc1cccn2cc(C(=O)NC[C@@H]3CCNC[C@H]3O)nc12`: the activity change, negative = inhibition was -3.48% (inactive).

As to `Cc1oc(C(C)(C)C)cc1C(=O)Nc1ccc(SCc2cccc(Cl)c2F)cc1`, the activity change, negative = inhibition is -75.3% (active).

Turning to `O=C(Oc1ccc(Cl)cc1)c1snnc1-c1ccccc1`, the activity change, negative = inhibition is -78% (active).

On to `C[C@H]1CN([C@@H](C)CO)C(=O)CCCn2cc(nn2)CO[C@@H]1CN(C)S(=O)(=O)c1ccc(-n2cccn2)cc1`, for which the activity change, negative = inhibition was -30.5% (inactive).

In the case of `COc1cccc(NC2COC3(CCN(S(=O)(=O)c4cccc(F)c4)CC3)C2)c1` (configuration not stated), the activity change, negative = inhibition was -1.19% (inactive).

For `c1ccc2ncc(-c3ccncn3)cc2c1`, the activity change, negative = inhibition was 1.85% (inactive).
